Experimental findings from PubChem BioAssay (NCI) are described below.

Compounds without any hit were thinned out: in the full panel of roughly 83,000, 20% have a hit.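 For each line, cells grew in 96-well plates with the test compound present at a single concentration for 48 hours.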 Values without a mark were called inactive. Active and inactive are the calls of the source. Rule for the calls: active = growth percent below 10; inactive = the rest.

Some test systems named below: DU-145 prostate; K-562 leukemia; MALME-3M melanoma; MDA-MB-231 breast; RXF 393 renal; SF-268 CNS; SF-295 CNS; SF-539 CNS; UACC-257 melanoma.
Test in all cases: NCI-60 one-dose screen, 48 h (100 = growth as untreated, 0 = no growth, -100 = all killed)
Common to all, as to conditions: 10 µM unless noted

For the molecule `Cc1ccc(-n2c(/C=C3\C(=O)Nc4ccccc43)ccc2CO)cc1`, the growth with DU-145 prostate is 92.2%; in the test on K-562 leukemia it was 19.2%; with MALME-3M melanoma it was 44%; with MDA-MB-231 breast, 64%; with RXF 393 renal, 66.1%; with SF-268 CNS, 89.5%. For the same molecule, the growth is 69.8% with SF-295 CNS, 68.7% in the test with SF-539 CNS and 85.8% with UACC-257 melanoma.

With `NS(=O)(=O)c1ccc(Nc2nc(N/N=C/c3ccc(Cl)cc3)nc(Nc3ccccc3)n2)cc1`, the growth in the test with DU-145 prostate was 72.7%; in the test with K-562 leukemia, 59.9%; in the test with MALME-3M melanoma, 88.3%; with MDA-MB-231 breast, 86.7%; in the test on RXF 393 renal, -11.5% (active); in the test on SF-268 CNS, 73.7%. Further, the growth with SF-295 CNS was 58.6%; in the test with SF-539 CNS it was 53.8%; in the test on UACC-257 melanoma, 89.5%.

`Cc1ccc(-c2nnc(SCc3ccc(O)c4ncccc34)n2-c2ccccc2)cc1`: the growth was 30.2% in the test with DU-145 prostate; 6.04% (active) with K-562 leukemia; 3.77% (active) in the test with MALME-3M melanoma; 23.6% in the test on MDA-MB-231 breast; -0.61% (active) in the test with RXF 393 renal; 14.8% in the test with SF-268 CNS. In addition, the values for the growth with SF-295 CNS, with SF-539 CNS and in the test on UACC-257 melanoma were -10.3% (active), 5.11% (active) and -7.27% (active), respectively.

As to `Cc1cc2nc(C(Cl)Cl)nc(-c3cccs3)n2n1`, the growth in the test on DU-145 prostate was -26.5% (active); in the test on K-562 leukemia, 35.3%; in the test with MALME-3M melanoma, 39.7%; with MDA-MB-231 breast, 11.2%; with RXF 393 renal, -52.9% (active); in the test with SF-268 CNS it was 28.9%. Moreover, the growth with SF-295 CNS was -9.21% (active); with SF-539 CNS, 17.5%; in the test on UACC-257 melanoma, 33.1%.

Turning to `CN(Cc1ccccc1)S(=O)(=O)/N=C1\NC(=O)NC1=C(Cl)Cl`, the growth was 25.7% with DU-145 prostate; 1.09% (active) in the test on K-562 leukemia; -19.9% (active) in the test on MALME-3M melanoma; -2.3% (active) in the test with MDA-MB-231 breast; 55.1% in the test with RXF 393 renal; 56.1% in the test with SF-268 CNS. Moreover, the growth in the test on SF-295 CNS is 98.9%; in the test on SF-539 CNS it was 0.38% (active); with UACC-257 melanoma, 68.2%.

On to `O=C(CSc1nnc(-c2ccc3nc(-c4ccccc4)[nH]c3c2)o1)Nc1ccc(C(=O)/C=C/c2ccccc2)cc1`, for which the growth is 107% with DU-145 prostate; 112% with K-562 leukemia; 94.5% in the test with MALME-3M melanoma; 105% in the test on MDA-MB-231 breast; 114% in the test with RXF 393 renal; 109% in the test with SF-268 CNS. For the same molecule, the growth is 109% in the test with SF-295 CNS, 96.8% with SF-539 CNS and 103% in the test with UACC-257 melanoma.

Consider `CCN1CCN(Cc2ccc(C(=O)Nc3ccc(C)c(Oc4ccc(-c5[nH]nc6ncnc(N)c56)cc4)c3)cc2C(F)(F)F)CC1`, for which the growth in the test with DU-145 prostate was 98.6%; with K-562 leukemia it was 3.44% (active); in the test on MALME-3M melanoma, 22.8%; in the test with MDA-MB-231 breast it was 82.7%; in the test on RXF 393 renal, 44.3%; with SF-268 CNS, 90.5%. The figures for the growth in the test with SF-295 CNS, in the test on SF-539 CNS and in the test on UACC-257 melanoma were 78.8%, 55.6% and 71.9%, respectively.

For the molecule `O=S(=O)(Oc1ccc(-c2nnc(Nc3ccccc3)s2)cc1)C(F)(F)C(F)(F)C(F)(F)C(F)(F)C(F)(F)C(F)(F)F`, the growth in the test on DU-145 prostate is 107%; with K-562 leukemia, 94.4%; in the test on MALME-3M melanoma, 108%; in the test on MDA-MB-231 breast it was 86.9%; with RXF 393 renal, 102%; with SF-268 CNS it was 100%. The growth is 105% with SF-295 CNS, 97.7% in the test on SF-539 CNS and 96.8% with UACC-257 melanoma.

As to `O=S(=O)(NCCNc1nccc(-n2cnc3ccccc32)n1)c1ccc(C(F)(F)F)cc1`, the growth in the test with DU-145 prostate is 71.8%; in the test with K-562 leukemia, 40.8%; with MALME-3M melanoma, 71.4%; with MDA-MB-231 breast, 64%; with RXF 393 renal it was 38.2%; in the test on SF-268 CNS, 59.5%. Moreover, the growth in the test with SF-295 CNS is 44.7%; with SF-539 CNS it was 64.8%; with UACC-257 melanoma, 36.8%.

`CC(=O)c1nnn(-c2c(C(=O)n3nc(C)cc3C)sc(=S)n2-c2ccccc2)c1C`: the growth is 109% in the test on DU-145 prostate; 102% in the test on K-562 leukemia; 67.7% with MALME-3M melanoma; 89.2% in the test with MDA-MB-231 breast; 103% in the test with RXF 393 renal; 106% in the test on SF-268 CNS. The growth with SF-295 CNS was 109%; in the test on SF-539 CNS, 96.6%; in the test with UACC-257 melanoma, 101%.

As to `COc1ccc([C@@H]2c3[nH]c4ccccc4c3C[C@H]3C(=O)N(C4CCN(CC5CCCCC5)CC4)CC(=O)N23)c(OC)c1`, the growth with DU-145 prostate was 80.8%; in the test with K-562 leukemia, 22%; in the test with MALME-3M melanoma, 95.7%; in the test with MDA-MB-231 breast it was 75.5%; with RXF 393 renal, 28.7%; in the test with SF-268 CNS, 67.2%. Besides, the growth in the test on SF-295 CNS is 98.6%; with SF-539 CNS, 78.6%; in the test with UACC-257 melanoma, 84.8%.

On to `Oc1ccc(CSc2nnc(-c3ccc(Cl)cc3)n2-c2ccccc2)c2cccnc12`, for which the growth in the test on DU-145 prostate is 38.8%; in the test with K-562 leukemia it was 22.1%; in the test on MALME-3M melanoma, 29.6%; in the test with MDA-MB-231 breast, 58.5%; in the test with RXF 393 renal, 56.3%; in the test on SF-268 CNS it was 30.7%. Moreover, the values for the growth in the test on SF-295 CNS, with SF-539 CNS and in the test on UACC-257 melanoma were 4.65% (active), 22% and 29.3%, respectively.

For `CS(=O)(=O)c1ccc(-c2nn(-c3ccccc3)cc2/C=N/NC(=O)c2nc(N)n[nH]2)cc1`, the growth was 90% in the test with DU-145 prostate; 59.4% in the test with K-562 leukemia; 90% with MALME-3M melanoma; 98.4% in the test with MDA-MB-231 breast; 117% with RXF 393 renal; 103% in the test on SF-268 CNS. Moreover, the figures for the growth in the test on SF-295 CNS, in the test on SF-539 CNS and in the test with UACC-257 melanoma were 103%, 99.3% and 98.3%, respectively.

On to `COc1cc(/C=C/C(=O)c2ccc(NC(=O)CSc3nnc(-c4ccc(-c5nc6ccc(Cl)cc6[nH]5)cc4)o3)cc2)cc(OC)c1OC`, for which the growth is 94% in the test on DU-145 prostate; 60.1% with K-562 leukemia; 95.5% in the test on MALME-3M melanoma; 79.1% with MDA-MB-231 breast; 84.1% with RXF 393 renal; 91.8% with SF-268 CNS. Further, the growth in the test with SF-295 CNS is 95.6%; in the test on SF-539 CNS, 94.2%; with UACC-257 melanoma, 88.1%.
